Source: PubChem
The list is not random: actives were taken first. Their share in the collection is about 3.3%.
sPLA2-III inh: Blocks human group III sPLA2 activity; Q9NZ20; QFRET BODIPY PC-A2 liposome hydrolysis, fluorescence; inhibition, % at 12.2 µM; actives 0.56% (n = 370,000); AID 743126;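 active = inhibition above mean plus 3 SD of compounds lying within the high and low control bounds, cut at about 19% in these data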;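 note: 0% = median of test compound wells and 100% = no enzyme DMSO wells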
UBC13 polyUb: human UBC13 polyubiquitination inhibition; P61088; UBC13 polyubiquitin chain formation, TR-FRET; inhibition, % at 20 µM; actives 0.47% (n = 330,000); AID 485273; in the data active = inhibition above about 45%, passing the limit was not always enough
Target sequence (P61088 whole entry, looked up): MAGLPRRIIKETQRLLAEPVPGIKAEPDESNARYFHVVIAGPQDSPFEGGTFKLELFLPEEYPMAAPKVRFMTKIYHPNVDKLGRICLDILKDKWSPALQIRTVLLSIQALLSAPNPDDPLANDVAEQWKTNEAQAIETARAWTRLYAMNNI
GRIN3A LBD mod: modulates the human NR3A ligand-binding domain. NR3A LBD differential scanning fluorimetry, Tm shift; 0% = protein alone, 100% = glycine-bound protein. Tm shift relative to glycine control, % at 25 µM. actives 2.5% (n = 340,000). AID 1259313;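 active = melting temperature shift of at least 10% of the positive control shift, at one fixed dose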
SUMO HTRF inh: inhibitors of human SUMOylation (UBC9); P63279; HTRF SUMOylation assay, SAE1/SAE2 + UBC9, in vitro; inhibition, % at 35 µM; actives 0.36% (n = 290,000); in the data active = inhibition above about 50%, passing the limit was not always enough
Target sequence (P63279 whole entry, looked up): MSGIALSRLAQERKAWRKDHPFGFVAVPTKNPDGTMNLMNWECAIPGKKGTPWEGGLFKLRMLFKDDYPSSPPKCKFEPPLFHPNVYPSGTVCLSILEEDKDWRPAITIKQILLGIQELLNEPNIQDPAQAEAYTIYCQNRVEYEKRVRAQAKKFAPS
* = called active by the depositor; . = no result given.

SMILES	sPLA2-III inh	UBC13 polyUb	GRIN3A LBD mod	SUMO HTRF inh
CN(Cc1ccccc1)C(=O)OCc1cn(Cc2ccc(Cl)cc2)nn1	-7.1	.	.	.
CC(C)(N[C@@H](Cc1c[nH]c2ccccc12)C(=O)NCCc1c[nH]c2ccccc12)C(=O)NC1CCCCC1	-99.5	.	.	.
C/C=C/C=C/C(=O)N1C[C@H](C)N(C)C[C@H]1C	18.4	.	.	.
CCn1c(SCC(=O)Nc2cc(C)on2)nc2sc(C)c(C)c2c1=O	0.0	.	.	-14.2
COc1ccc(-n2c(SCC(=O)Nc3ccc(C)cc3)nc(O)c(Cc3ccccc3)c2=O)cc1	-6.1	-13.0	-6.5	-9.4
CN(C)S(=O)(=O)c1cccc(NC(=S)N/N=C/c2cccc(O)c2)c1	-9.3	-1.5	-1.2	15.7
Cc1c(CC(=O)Nc2ccc(Cl)cc2)sc2ccc(Cl)cc12	-2.2	1.5	28.2*	-2.5
COCCn1c(C)cc(C(=O)CSc2nc3ccccc3c(=O)n2Cc2ccco2)c1C	-1.5	37.8	11.5*	6.6
CN(c1ccccc1)c1ccc(/C=C(/CCC(=O)O)c2nc3ccccc3s2)cc1[N+](=O)[O-]	19.9*	.	0.1	.
Cn1c2c(c(O)c(-c3ccccc3)c1=O)C(=O)CC(C)(C)C2	17.6	-0.4	-2.6	-11.3
COc1cc(NC(=O)c2csc(N)n2)cc(C(=O)Nc2cccc(C(F)(F)F)c2)c1	-4.6	7.6	18.9*	24.3
Cc1cc(C)cc(NC(=O)OC2CCC23CCCCC3)c1 (configuration not stated)	-3.1	.	.	.
Oc1ccc(/C=N/Nc2nc(N3CCCCCC3)nc(N3CCCCCC3)n2)c(O)c1	-20.4	0.7	14.6*	-32.5
CC(=O)c1cc(-c2cccc(C#N)c2)c(=O)n2c1CCC2	-4.0	.	.	.
COc1ccccc1C(=O)NC1CCCCN(Cc2ccc(Cl)cc2)C1=O (configuration not stated)	-2.3	.	.	.
CC(=O)c1ccc(NC(=O)Nc2ccc(S(=O)(=O)N3CCCC3)cc2)cc1	-48.0	-10.7	30.2*	3.6
COc1ccc2c(c1)Cc1sc(NC(=O)c3ccccc3)nc1-2	-14.4	-13.9	10.1*	92.6
O=C(Nc1cccc([N+](=O)[O-])c1)c1ccc(CSc2ccccc2)cc1	-10.0	8.9	30.8*	-6.4
Cc1cccc(NC(=S)NNC(=O)c2cccc([N+](=O)[O-])c2)c1	13.8	-11.2	-1.0	-42.8
Cc1ccc(S(=O)(=O)Nn2c(O)c(C=C3N=c4ccccc4=N3)sc2=S)cc1	-11.7	-13.2	6.7	8.3
Cc1ccc(CN2CCCCC(NC(=O)c3ccc(C)cc3)C2=O)cc1 (configuration not stated)	8.8	.	.	.
O=C(Nc1ccc(NC(=O)c2ccccc2O)cc1)Nc1ccc(F)cc1F	-4.3	11.6	31.2*	34.7
Cc1nn(Cc2ccccc2Cl)c(C)c1C(=O)NC1=NCCS1	3.4	-6.1	-2.7	-2.8
CCN(CC)C(=S)NC(=O)c1ccc(Cl)cc1Cl	15.0	1.6	1.5	19.1
CCN(CC)c1ccc(C=C2C(=O)OC(C)(C(C)(C)C)OC2=O)cc1 (configuration not stated)	1.9	-155.1	2.4	.
SMILES	sPLA2-III inh	UBC13 polyUb	GRIN3A LBD mod	SUMO HTRF inh
Cc1ccc2nc3sc(C(=O)N4CCN(C)CC4)cc3cc2c1	3.8	.	.	.
CCN(CC)C(=O)CC[C@@H]1CC[C@]2(CCCN(C(=O)c3ccco3)C2)O1	3.6	.	.	.
Clc1cccc(Nc2nc(-c3ccncc3)cs2)c1	-24.8	9.5	30.6*	13.4
O=c1c2cc3cc(Cl)ccc3nc2ncn1Cc1ccc(Oc2ccccc2)cc1	-0.5	.	.	.
O=C(Nc1cccc(Cl)c1)C1=Cc2cc(Cl)ccc2OC1	-7.9	2.2	20.4*	-4.2
O=C(Nc1ccc(Cl)c(Cl)c1)C1=Cc2ccccc2OC1	-19.1	-12.0	18.6*	1.0
Cc1ccc(CN2CCCCC(NC(=O)Nc3ccccc3-c3ccccc3)C2=O)cc1 (configuration not stated)	7.4	.	.	.
O=C(/C=C/c1ccc(N2CCCCC2)c([N+](=O)[O-])c1)c1ccc(O)cc1	-39.2	-18.4	10.7*	-31.9
NCCCC[C@H]1CN=C(N)N1CCCCC1CCCCC1	-4.9	22.9	-0.6	.
COC(=O)[C@]12C[C@H](CC(=O)N3CCOCC3)C(=O)N(Cc3cccc4ccccc34)C1=C[C@H](C(C)(C)C)O[C@@H]2C	-5.4	.	.	.
CCOc1ccc(/C=N/NC(=O)CC(=O)Nc2ccc(Cl)c(Cl)c2)cc1	-14.7	1.3	19.5*	28.2
Nc1nc(SCC(=O)Nc2ccc(C(F)(F)F)cc2)[nH]c(=O)c1NC(=O)c1ccc(F)c(F)c1	3.1	-8.4	27.9*	20.3
